Measurements published in PubChem BioAssay (Tox21).
Records with an inconclusive call do not appear. Entries that show only a call come without a potency. Active and inactive are the calls of the source. Unless noted, the call rests on the fitted dose curve; in most records, active means well fitted curve in the direction sought with a large enough effect in the repeat runs; inconclusive means weak or mixed curves; inactive means no such curve, though single readings can be large; an effect the other way counts as inactive or inconclusive.

What was measured:
[1] = qHTS assay to identify small molecule antagonists of the estrogen related receptor (ERR) signaling pathway - cell viability counter screen (AID 1224818); conditions: ERR reporter cell line viability counter screen; series mostly up to 46.1 µM
In short: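 ERR cells, 2,000 per well, compound added after 6 h and incubated 17.5 h at 37 C. Viability read by CellTiter-Fluor fluorescence after a further 30 min at 37 C.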

[2] = qHTS assay to identify small molecule antagonists of the estrogen related receptor (ERR) signaling pathway (AID 1224819; further: nearly all actives have a fitted effect of over 50% in size; further: potency means the concentration at half of the fitted maximal effect); conditions: ERR reporter cell line, luciferase inhibition; series mostly up to 46.1 µM
In short: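 ERR reporter cell line (NTP) plated at 2,000 cells/well, settled 6 h at 37C/5% CO2, then exposed to LOPAC compounds for 18 h at 37C. One-Glo luciferase luminescence read after 30 min at room temperature.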

[3] = qHTS assay to identify small molecule agonists of the estrogen related receptor (ERR) signaling pathway (AID 1224820); conditions: ERR reporter cell line, luciferase agonist mode; series mostly up to 46.1 µM; further: potency means the concentration at half of the fitted maximal effect
In short: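 Cells: ERR line from NTP, 2,000/well. Pre-incubation 6 h, 37 C/5% CO2. Compound (DMSO) pin transfer, 18 h 37 C. One-Glo, 30 min RT, luminescence.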

[4] = system: estrogen-related receptor alpha (ERRalpha) with PGC-1alpha coactivator, human; assay: qHTS assay to identify small molecule antagonists of the estrogen related receptor signaling pathway with the pleiotropic PPARgamma coactivator (PGC) (AID 1224821; calls by dose curve; further: nearly all actives have a fitted effect of over 50% in size; further: potency means the concentration at half of the fitted maximal effect); conditions: ERR/PGC reporter cell line, luciferase, antagonist mode; series mostly up to 46.1 µM
In short: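 Luminescent read-out (One-Glo, 30 min at room temperature) following 18 h treatment of PGC/ERR cells at 37 C with compounds delivered in DMSO. Cells had settled 6 h at 37 C/5% CO2 before dosing.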

[5] = qHTS assay to identify small molecule antagonists of the estrogen related receptor signaling pathway with the pleiotropic PPARgamma coactivator (PGC) cell viability counter screen (AID 1224822); conditions: ERR/PGC reporter cell line viability counter screen; series mostly up to 46.1 µM
In short: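 PGC/ERR cells rested 6 h, then compound-treated 17.5 h at 37 C. CellTiter-Fluor added for 30 min at 37 C, viability measured by fluorescence intensity.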

[6] = qHTS assay to identify small molecule agonists of the estrogen related receptor signaling pathway with the pleiotropic PPARgamma coactivator (PGC) (AID 1224823); conditions: ERR/PGC reporter cell line, luciferase agonist mode; series mostly up to 46.1 µM; further: potency means the concentration at half of the fitted maximal effect
In short: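 Steps: plate PGC/ERR cells at 2,000 cells/well; incubate 6 h, 37 C/5% CO2; pin-transfer compounds (DMSO); incubate 18 h, 37 C; add One-Glo; 30 min RT; read luminescence.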

| SMILES | Potency [1] | Potency [2] | Potency [3] | Potency [4] | Potency [5] | Potency [6] |
| --- | --- | --- | --- | --- | --- | --- |
| CC1(C)CCC(NC(=O)[C@@H](N)CCC(=O)O)CC1 | inactive | inactive | inactive | inactive | inactive | inactive |
| C[C@H]1CC2C3CCC4=CC(=O)C=C[C@]4(C)[C@@]3(Cl)[C@@H](O)C[C@]2(C)[C@@]1(O)C(=O)CO (some centres undefined) | inactive | inactive | inactive | inactive | inactive | inactive |
| CCN(CC)CCOC(=O)c1cc(Cl)c(N)cc1OC | inactive | inactive | inactive | inactive | inactive | inactive |
| CCNc1nc2c(ncn2[C@H]2C[C@H](O)[C@@H](CO)O2)c(=O)[nH]1 | inactive | inactive | inactive | inactive | inactive | inactive |
| CS(=O)(=O)c1ccc(-n2nc(C(F)(F)F)cc2-c2ccc(F)cc2)cc1 | inactive | inactive | inactive | inactive | inactive | inactive |
| CCCCCCCCCCC/C=C\C(C)(C)/C=C\CCCC(=O)O | inactive | inactive | inactive | inactive | inactive | inactive |
| CCCCCCCCc1ccc(-c2ccc(C(=O)O)cc2)cc1 | inactive | inactive | inactive | inactive | inactive | inactive |
| Nn1nnc2ccccc21 | inactive | inactive | inactive | inactive | inactive | inactive |
| CN(C)C(=O)/N=N/C(=O)N(C)C | inactive | inactive | inactive | inactive | inactive | inactive |
| CCCCOc1cc(CC2CNC(=O)N2)ccc1OC (centres undefined) | inactive | inactive | inactive | inactive | inactive | inactive |
| COc1ccc(CCN(C)CCc2ccc(OC)c(OC)c2)cc1OC | inactive | inactive | inactive | inactive | inactive | inactive |
| COc1ccc(-c2cc3ncc(C)n3c(Nc3ncccc3C(N)=O)n2)cc1OC | inactive | 2.87 µM (active) | inactive | 2.37 µM (active) | inactive | inactive |
| CC(C)Cc1ccc([C@H](C)C(=O)O)cc1 | inactive | inactive | inactive | inactive | inactive | inactive |
| Nc1nc(OCc2ccccc2)c2[nH]cnc2n1 | inactive | inactive | inactive | inactive | inactive | inactive |
| OC[C@H]1NC[C@@H](O)[C@@H]1O | inactive | inactive | inactive | inactive | inactive | inactive |
| CC(C)(Sc1ccc(CCN(CCCCC2CCCCC2)C(=O)NC2CCCCC2)cc1)C(=O)O | inactive | inactive | inactive | inactive | inactive | inactive |
| C[C@H](O)C(=O)C1=Nc2c(nc(N)[nH]c2=O)NC1 | inactive | inactive | inactive | inactive | inactive | inactive |
| NC(N)=NC(N)=Nc1ccccc1 | inactive | inactive | inactive | inactive | inactive | inactive |
| CC(=O)NC[C@H]1CN(c2ccc(N3CCOCC3)c(F)c2)C(=O)O1 | inactive | inactive | inactive | inactive | inactive | inactive |
| CCCN(CCc1ccccc1)C1CCc2c(O)cccc2C1 (centres undefined) | inactive | inactive | inactive | inactive | inactive | inactive |

| SMILES | Potency [1] | Potency [2] | Potency [3] | Potency [4] | Potency [5] | Potency [6] |
| --- | --- | --- | --- | --- | --- | --- |
| NCCCC(=O)O | inactive | inactive | inactive | inactive | inactive | inactive |
| COC(=O)C(N)Cc1ccc(Cl)cc1 (centres undefined) | inactive | inactive | inactive | inactive | inactive | inactive |
| O=c1cc(-c2ccccc2)[nH]c2nc(Cl)ccc12 | inactive | inactive | inactive | inactive | inactive | inactive |
| CC1C(=O)N(C)C(=O)c2nc[nH]c21 (centres undefined) | inactive | inactive | inactive | inactive | inactive | inactive |
| N#Cc1cc([N+](=O)[O-])c2sc(C(N)=O)[n+]([O-])c2c1 | inactive | inactive | inactive | inactive | inactive | inactive |
| O=c1[nH]ccc2c(O)cccc12 | inactive | inactive | inactive | inactive | inactive | inactive |
| N[C@@H](Cc1ccc(O)c(O)c1)C(=O)O | inactive | inactive | inactive | inactive | inactive | inactive |
| C=C(C)C1CC=C(C(=O)O)CC1 (centres undefined) | inactive | inactive | inactive | inactive | inactive | inactive |
| S=c1[nH]c(-c2ccccc2)cn1-c1ccccc1 | inactive | inactive | inactive | inactive | inactive | inactive |
| O=C(O)CCC(=O)N1CCCC1C(=O)O (centres undefined) | inactive | inactive | inactive | inactive | inactive | inactive |
| O=C1NC(=O)/C(=C/c2ccc3c(c2)OC(F)(F)O3)S1 | inactive | inactive | 3.16 µM (active) | inactive | inactive | inactive |
| N[C@H](C(=O)O)[C@H]1C[C@@H]1C(=O)O | inactive | inactive | inactive | inactive | inactive | inactive |
| Oc1ccc(C2CNCc3sccc32)cc1O (centres undefined) | inactive | inactive | inactive | inactive | inactive | inactive |
| Nc1nc(N)c2nc(CNc3ccc(C(=O)NC(CCC(=O)O)C(=O)O)cc3)cnc2n1 (centres undefined) | inactive | 0.0438 µM (active) | inactive | 0.0619 µM (active) | inactive | inactive |
| Cn1cc(C2=C(c3ccc(Cl)cc3Cl)C(=O)NC2=O)c2ccccc21 | inactive | 21.1 µM (active) | inactive | inactive | inactive | inactive |
| CCN1C(=O)C=CC1=O | inactive | inactive | inactive | inactive | inactive | inactive |
| CN1CCc2cc(Cl)c(O)cc2[C@@H](c2ccccc2)C1 | inactive | inactive | inactive | inactive | inactive | inactive |
| NC(=S)c1ccc[n+]([C@@H]2O[C@@H](COP(=O)([O-])OP(=O)(O)OC[C@H]3O[C@@H](n4cnc5c(N)ncnc54)[C@H](OP(=O)(O)O)C3O)C(O)C2O)c1 (some centres undefined) | inactive | inactive | inactive | inactive | inactive | 18.8 µM (active) |
| COc1ccc2c(c1)c(CC(=O)O)c(C)n2Cc1ccc(Cl)cc1 | inactive | inactive | inactive | inactive | inactive | inactive |
| CCCn1c(=O)c2[nH]c(-c3ccc(S(=O)(=O)O)cc3)nc2n(CCC)c1=O | inactive | inactive | inactive | inactive | inactive | inactive |

| SMILES | Potency [1] | Potency [2] | Potency [3] | Potency [4] | Potency [5] | Potency [6] |
| --- | --- | --- | --- | --- | --- | --- |
| NCCCCN | inactive | inactive | inactive | inactive | inactive | inactive |
| CC(=O)NCCc1c[nH]c2ccc(O)cc12 | inactive | inactive | inactive | inactive | inactive | inactive |
| Cc1nc2c(OCc3ccccc3)cccn2c1CC#N | inactive | inactive | inactive | inactive | inactive | inactive |
| Brc1c(Br)c(Br)c2n[nH]nc2c1Br | inactive | 22 µM (active) | inactive | 21.1 µM (active) | inactive | inactive |
| O=c1[nH]c(=O)c2nc3ccccc3nc2[nH]1 | inactive | inactive | inactive | inactive | inactive | inactive |
| NC(=O)c1cc[n+](CC2=C(C(=O)O)N3C(=O)[C@@H](NC(=O)[C@@H](c4ccccc4)S(=O)(=O)[O-])[C@H]3SC2)cc1 | inactive | inactive | inactive | inactive | inactive | inactive |
| O=C(O)c1cc(=O)c2c(Cl)cc(Cl)cc2[nH]1 | inactive | inactive | inactive | inactive | inactive | inactive |
| [Li+] | inactive | inactive | inactive | inactive | inactive | inactive |
| N[C@@H](Cc1ccc(F)cc1)C(=O)O | inactive | inactive | inactive | inactive | inactive | inactive |
| CCCCCCCCCCCCCCCCCCN(CCCCCCCCCCCCCCCCCC)CCCN(CCO)CCO | inactive | inactive | inactive | inactive | inactive | inactive |
| O=C(O)CCc1ccc(NCc2cccc(Oc3ccccc3)c2)cc1 | inactive | inactive | inactive | inactive | inactive | inactive |
| O=c1onc2cnc3ccccc3n12 | inactive | inactive | inactive | inactive | inactive | inactive |
| NC(CCCP(=O)(O)O)C(=O)O (centres undefined) | inactive | inactive | inactive | inactive | inactive | inactive |
| CC(=O)/C(C)=N/O | inactive | inactive | inactive | inactive | inactive | inactive |
| COc1cc(C(O)CO)ccc1OS(=O)(=O)O (centres undefined) | inactive | inactive | inactive | inactive | inactive | inactive |
| COC(=O)C1=CO[C@@H](O)[C@@H]2C(CO)=CC[C@H]12 | inactive | inactive | inactive | inactive | inactive | inactive |
| CC1CCN(CC[C@H]2CCCN2S(=O)(=O)c2cccc(O)c2)CC1 | inactive | inactive | inactive | inactive | inactive | inactive |
| N#C/C(=C\c1ccc(O)c(O)c1)C(=O)c1ccc(O)c(O)c1 | inactive | inactive | inactive | inactive | inactive | inactive |
| O=C1CCC(c2ccc(-n3ccnc3)cc2)=NN1 | inactive | inactive | inactive | inactive | inactive | inactive |
